# According to PubChem BioAssay AID489012 (National Center for Advancing Translational Sciences (NCATS), 2010):
# Records with an inconclusive call do not appear. Unmarked numbers belong to inactive results. The source made the active and inactive calls. The call rests on the fitted dose curve; in most records, active means well fitted activation curve with a large enough effect; inconclusive means small, poorly fitted or top-dose-only effect; inactive means no such curve, though single readings can be large or run the other way.
# Target: Relaxin receptor 1 (Homo sapiens) (UniProt Q9HBX9)
# Assay: qHTS Assay for Agonists of the Relaxin Receptor RXFP1: RXFP1 Hit Validation; further: nearly all actives have a fitted effect of over 65% in size;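 on activation: cAMP rise lowers the TR-FRET signal in lysed cells with PDE4 inhibitor present; 0% = buffer-only basal and 100% = 29 nM porcine relaxin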
# Conditions: HEK293T-RXFP1 cAMP TR-FRET, 30 min; series mostly up to 115 µM; activation: at the top concentration
# Source text: NIH Chemical Genomics Center [NCGC] NIH Molecular Libraries Probe Production Centers Network [MLPCN] MLPCN Grant: R03 MH085705-01A1 Assay Submitter (PI): Alexander Agoulnik NCGC Assay Overview: The relaxin hormone is involved in the variety of biological functions in normal tissues and diseases. The role of relaxin is well-established in female reproduction and parturition, mammary gland and endometrial development, maintenance of myometrial quiescence during pregnancy. Relaxin signaling through its G protein-coupled receptor (GPCR) RXFP1 results in ECM remodeling through regulation of collagen deposition, cell invasiveness, proliferation and overall tissue homeostasis. […] Recombinant human relaxin (rhRlx) is currently being tested in clinical trials as a protective agent in congestive heart failure, in treating severe preeclampsia, and as an anti-fibrotic agent in systemic sclerosis. Upon relaxin binding RXFP1 activation leads to the activation of adenylate cyclase (AC) via Gs. cAMP will activate PKA, which phosphorylates many signaling proteins. Thus, detection of cAMP increase is an easy and reliable indication of relaxin receptor activation. To screen for agonists of the relaxin receptor, a HEK293T cell line stably transfected with RXFP1 was used. RXFP1 activation was assayed by changes in cAMP levels as detected with a time-resolved fluorescence energy transfer (TR-FRET) cAMP detection kit.
# NCGC Assay Protocol Summary: This is a cell-based assay for cAMP second messenger response to screen for agonists of the RXFP1 receptor. The assay was conducted in the presence of a PDE4 inhibitor (Ro 20174). The cells were lysed and the cAMP levels were measured with a TR-FRET cAMP kit. Presence of cAMP in the cell lysate disrupts binding between the cryptate-labeled anti-cAMP and d2-labeled cAMP pair, leading to a decrease in the TR-FRET signal. Data were normalized to the controls for basal activity (buffer only) and 100% activity (29 nM porcine relaxin). The EC50 values were determined from concentration-response data modeled with the standard Hill equation 1536-well assay protocol for the HEK293 RXFP1 cAMP assay: (1) Add 3 ul HEK293 RXFP1 cell culture. 2000 cells/well in DMEM/F12, 10% FBS, 1x Pen/Strep (dispensed offline with MultiDrop Combi). (2) Incubate 16-24 hr at 37C, 5% CO2. (3) Add 1 ul 400uM Ro20174 in DPBS, 0.05% BSA, 0.005% Tween 20. (3) Add 23 nl compounds in DMSO solution. Final concentration was 0.5 - 58 uM. (4) Incubate 30 min at 37C, 5% CO2. (5) Add 1 ul cAMP-d2 in lysis buffer (HTRF cAMP HiRange kit, CisBio). (6) Add 1 ul anti-cAMP antibody-cryptate in lysis buffer (HTRF cAMP HiRange kit, CisBio). (7) Incubate 30 min at room temperature. […] Keywords: relaxin, RXFP1, RXFP2, G-protein coupled receptor, cAMP, agonist, high throughput screening, MLSMR, MLSCN, NIH Roadmap, qHTS and NCGC
# Potency means the concentration at half of the fitted maximal effect.
# Chain of Relaxin receptor 1 (Homo sapiens) (Q9HBX9 whole entry, looked up): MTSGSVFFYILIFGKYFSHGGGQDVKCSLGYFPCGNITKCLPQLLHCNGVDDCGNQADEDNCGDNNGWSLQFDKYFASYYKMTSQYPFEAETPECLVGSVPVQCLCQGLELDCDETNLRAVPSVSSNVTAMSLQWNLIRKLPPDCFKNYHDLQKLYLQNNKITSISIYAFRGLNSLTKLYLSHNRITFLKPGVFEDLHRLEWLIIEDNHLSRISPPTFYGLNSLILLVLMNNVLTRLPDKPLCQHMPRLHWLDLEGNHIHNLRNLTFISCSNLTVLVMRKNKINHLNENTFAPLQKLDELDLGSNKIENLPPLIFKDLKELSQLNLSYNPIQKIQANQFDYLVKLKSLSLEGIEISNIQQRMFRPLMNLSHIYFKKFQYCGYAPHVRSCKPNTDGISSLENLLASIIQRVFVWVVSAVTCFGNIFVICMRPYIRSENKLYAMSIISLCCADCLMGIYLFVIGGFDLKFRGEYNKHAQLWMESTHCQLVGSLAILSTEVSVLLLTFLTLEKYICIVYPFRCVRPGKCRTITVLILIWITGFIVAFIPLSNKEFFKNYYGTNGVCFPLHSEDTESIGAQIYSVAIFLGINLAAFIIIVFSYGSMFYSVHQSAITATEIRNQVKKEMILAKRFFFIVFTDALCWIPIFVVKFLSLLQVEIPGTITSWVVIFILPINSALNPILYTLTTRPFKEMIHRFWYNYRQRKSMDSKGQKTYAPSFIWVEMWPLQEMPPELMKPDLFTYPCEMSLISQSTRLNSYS
Compound,activation,Potency
O=C(Nc1ccccc1C(=O)NC1CCCCC1)c1ccco1,17.3% [at 125 µM],–
CCN(c1ccccc1)S(=O)(=O)c1ccc(OC)c(NC(=O)C2CC(=O)N(Cc3ccccc3)C2)c1 (stereo not given),-5.54%,–
CC1(C)Cc2nc3sc4c(SCC(=O)NC(c5ccccc5)c5ccccc5)ncnc4c3cc2CO1,–,4.88 µM (active)
O=C(OCc1nc2ccsc2c(=O)[nH]1)c1cccc(S(=O)(=O)N2CCOCC2)c1,–,34.6 µM (active)
NCCNC(=O)Cc1ccc(NC(=O)Cc2ccc(Nc3ncnc4c3ncn4[C@@H]3O[C@H](CO)[C@@H](O)[C@H]3O)cc2)cc1,–,1.23 µM (active)
N#Cc1c(N)nc(SCC(=O)C23CC4CC(CC(C4)C2)C3)c(C#N)c1-c1ccc(Cl)cc1,–,9.74 µM (active)
COc1ccc(S(=O)(=O)Nc2ccccn2)c(C)c1C,1.99% [at 45 µM],–
O=C(Nc1cccc(C(F)(F)F)c1)c1ccccc1NC(=O)C1CCCCC1,–,11.9 µM (active)
CCOP1(=O)OCC2OC(n3cnc4c(N)ncnc43)C(O)C2O1 (stereo not given),–,6.91 µM (active)
O=C(Nc1ccc(Cl)cc1)Nc1ccccc1Sc1ncc([N+](=O)[O-])s1,7.1%,–
CC1(C)Cc2c(sc3c2c2ncnn2c2nnc(SCC(=O)NCc4ccco4)n32)CO1,–,6.16 µM (active)
Cc1ccc(Cl)cc1NC(=O)CCCN1C(=O)c2cccnc2C1=O,22.7%,–
O=C(Nc1ccccc1C(=O)NCc1ccco1)c1ccco1,19.7% [at 125 µM],–
O=C(Nc1ccccc1C(=O)NCCc1ccc(O)cc1)c1ccco1,-4.47% [at 125 µM],–
COC(=O)[C@@H]1C[C@@]2(O)[C@H](O)[C@H](O)[C@H](O)C[C@H]2N1Cc1cc(F)ccc1F,3.14%,–
S=c1nc[nH]c2c1[nH]c1ccccc12,–,6.9 µM (active)
CCOC(=O)/C(C#N)=C/c1c(N2CCN(CC)CC2)nc2c(C)cccn2c1=O,23.8%,–
O=C(O)c1cc(-c2ccco2)nc2ccc(Br)cc12,–,19.4 µM (active)
CCOC(=O)c1sc(=NC(=O)c2ccc(S(=O)(=O)N(C)c3ccccc3)cc2)n(C)c1C,–,19.4 µM (active)
Cc1c(C(=O)NNc2cc(=O)n(C)c(=O)n2C)cccc1[N+](=O)[O-],25.3% [at 45 µM],–

Compound,activation,Potency
Cc1cccc2cc(C#N)c(SCC(=O)NCc3cccs3)nc12,–,17.3 µM (active)
Cc1noc(NS(=O)(=O)c2ccc(N3Cc4ccccc4C3=O)cc2)c1C,–,11.9 µM (active)
CCC(=O)Nc1ccc(-n2nnnc2SCC(=O)NNC(=O)c2ccco2)cc1,-4.13%,–
Cc1cc2nc3ccc(=[N+](C)C)cc-3sc2cc1N,-10.4%,–
COc1ccc(CCn2c(=N)c(C(=O)NCC3CCCO3)cc3c(=O)n4cccc(C)c4nc32)cc1 (stereo not given),20.5%,–
COc1ccc(/C=C2/SC(=O)N(CC(=O)Nc3cc(C)on3)C2=O)cc1OC,-68%,–
Cc1cc(C)n(C(=O)CCCn2cc([N+](=O)[O-])cn2)n1,28%,–
Cc1cccn2c(=O)c(/C=C3\SC(=S)NC3=O)c(NCCCN3CCOCC3)nc12,–,7.74 µM (active)
COc1ccc(C(=O)Nc2ccc(S(=O)(=O)Nc3onc(C)c3C)cc2)c(OC)c1,–,5.95 µM (active)
CCCC(=O)Nc1ncnc2c1ncn2[C@@H]1O[C@@H]2OP(=O)(O)OC[C@H]2[C@H]1OC(=O)CCC,–,0.346 µM (active)
O=C(NCc1nnc2c(C(F)(F)F)cc(Cl)cn12)c1cccnc1,24.5%,–
O=C1CN(c2nc3ccccc3n3cnnc23)CC(=O)N1CCc1ccccc1,13.4% [at 45 µM],–
O=C(Nc1ccccc1C(=O)Nc1ccc(F)cc1)c1ccco1,-0.753% [at 125 µM],–
COc1cccc(C(=O)CSc2nnc(-c3cc(OC)cc(OC)c3)o2)c1,–,13.8 µM (active)
Cc1cc(C)nc(NS(=O)(=O)c2ccc(NC(=O)c3nn(-c4ccccc4)ccc3=O)cc2)n1,–,24.5 µM (active)
CC1C/C(=N\NC(N)=S)c2cc(Cl)ccc2S1 (stereo not given),5.78%,–
CCC1(C)Cc2c(sc3c2c2ncnn2c2nnc(SCC(=O)NCc4ccco4)n32)CO1 (stereo not given),–,12.3 µM (active)
CCOc1ccccc1NC(=O)CSc1ccc2nnc(-c3cccnc3)n2n1,29%,–
O=C(Nc1ccccc1C(=O)NCCN1CCOCC1)c1ccco1,-0.806% [at 125 µM],–
C=CCOc1c(Cl)cc(CNc2ccc(N(C)C)cc2)cc1OC,6.41%,–
